The text below walks through data of PubChem BioAssay (NCI).

Compounds without any hit were thinned out: in the full panel of roughly 79,000, 15% have a hit. The source made the active and inactive calls. No stated cut-off is given here; in the data, active means growth inhibition above about 70%; inactive means the rest.

The first test in a line: NCI Yeast Anticancer Drug Screen. Data for the bub3 strain (AID 167). The following applies: S. cerevisiae bub3 mutant strain, at 50.0 µM, active compounds read high. An outline of the steps: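 Readout: yeast growth inhibition, expressed relative to vehicle-only wells. The test organism is a mutant strain from a panel with lesions in DNA repair or checkpoint genes.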
Take `CCOc1cc(C)c2cccc(C)c2n1`: the growth inhibition was 2% (inactive).

As for `Cc1nc2ccccc2n1CCC(N)=O`, the growth inhibition was -26.9% (inactive).

Consider `ClCC1=NC2C(Cl)C(Cl)C(Cl)C(Cl)C2N1` (centres undefined), for which the growth inhibition was 75.9% (active).

For `CC(C)CC(NS(=O)(=O)Cc1ccccc1)C(=O)NN` (centres undefined), the growth inhibition was 7.5% (inactive).

Another test in a line: NCI Yeast Anticancer Drug Screen. Data for the mlh1 rad18 strain (AID 175). Conditions: S. cerevisiae mlh1 rad18 strain growth inhibition; at 50.0 µM; active compounds read high. An outline of the steps:
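A repair-deficient yeast strain is exposed to test compound, and growth is scored relative to vehicle-treated controls.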
As to `Cc1cc2c(c(C(=O)NCC(=O)O)c1)Oc1c(cc(C)cc1C(=O)NCC(=O)O)S2`, the growth inhibition was 20.9% (inactive).

Turning to `O=C(Nc1ccc(Cl)cc1)Nc1nnc2nc(CC(=O)c3cccc([N+](=O)[O-])c3Cl)c(=O)[nH]n12`, the growth inhibition was 9.55% (inactive).

In the case of `CC(C)C(CC(=O)O)C(=O)O` (centres undefined), the growth inhibition was 4.65% (inactive).

Take `COCC(=O)c1ccc(C#N)cc1`: the growth inhibition is 2.2% (inactive).

On to `CCCCCCC(C)Cl` (centres undefined), for which the growth inhibition was 1.05% (inactive).

Turning to `COc1ccc(C2N3CCCCC3[C@@H]3c4[nH]c5ccccc5c4CCN23)c(OC)c1` (some centres undefined), the growth inhibition was -9.65% (inactive).

On to `O=C1CCCCCCN1`, for which the growth inhibition was 12.6% (inactive).

For `NC(Cc1ccccc1CP(=O)(O)O)C(=O)O` (centres undefined), the growth inhibition was -44.2% (inactive).

For the molecule `CCOC(=O)c1sc(C(=O)OCC)c(O)c1O`, the growth inhibition was 97% (active).

For `CCOc1ccc(NC(=O)C(=O)CC(=O)C2=C(C)Nc3ccccc3S2)cc1`, the growth inhibition was 28.5% (inactive).

In the case of `S=C1CC(c2ccccc2)Sc2ccccc2N1` (centres undefined), the growth inhibition is -25.6% (inactive).

As for `CCN(CC)CCN1Cc2ccccc2C1`, the growth inhibition is 2.45% (inactive).

Consider `CCc1ccccc1NC(=O)C1=C(C)NC(C)=C(C(=O)Nc2ccccc2CC)C1c1ccc2c(c1)OCO2`, for which the growth inhibition was -4% (inactive).

Regarding `COC(=O)C1CCC=CC1OC(C)=O` (centres undefined), the growth inhibition is 3.2% (inactive).

Consider `CCN(CC)c1ccc(Br)cc1`, for which the growth inhibition was 33.9% (inactive).

`COC(=O)CC1(O)C=C(C)C(=O)c2ccccc21` (centres undefined): the growth inhibition was -11.2% (inactive).

Take `CNC(=O)Sc1ccc([N+](C)(C)C)cc1`: the growth inhibition is 30.3% (inactive).

In the case of `Cc1c2oc3c(C)ccc(C(=O)NCCN4CCN(c5ccccc5)CC4)c3nc-2c(C(=O)NCCN2CCN(c3ccccc3)CC2)c(N)c1=O`, the growth inhibition was -32.6% (inactive).

Take `BrCCCCCBr`: the growth inhibition is 15.6% (inactive).

With `O=[N+]([O-])c1ccc2c(c1)C(O)c1ccccc1-2` (centres undefined), the growth inhibition is 29.1% (inactive).

As for `CC(O)C(C)C(N)C(=O)O` (centres undefined), the growth inhibition was 18.4% (inactive).

Regarding `Cc1cccc(NC(=S)N(CCC#N)C2CCCCC2)c1`, the growth inhibition was 9.85% (inactive).

`CNC(=O)OCc1c(COC(=O)NC)c2n(c1C)CCS2(=O)=O`: the growth inhibition was 15.2% (inactive).

Regarding `Cc1ccc2[nH]c(C)c(C(=O)c3ccncc3)c2c1`, the growth inhibition is -9.45% (inactive).

Consider `Brc1ccc2c(c1)C1(c3cc(Br)ccc3-2)c2cc(Br)ccc2-c2ccc(Br)cc21`, for which the growth inhibition is 3.95% (inactive).

For `COc1ccc2c(CC(=O)O)cc(=O)oc2c1`, the growth inhibition was 14.2% (inactive).

With `O=c1cc(NCc2cccc([N+](=O)[O-])c2)[nH]c(=O)[nH]1`, the growth inhibition is 6.6% (inactive).

For the molecule `CCCCCCCCCCCCOC1C(COCCN2CCCCC2)OC2OC(C)(C)OC21` (centres undefined), the growth inhibition was 90.2% (active).

With `CN(N=O)C(=O)NC(C=O)C(O)C(O)C(O)CO` (centres undefined), the growth inhibition is 1.6% (inactive).

Turning to `Cc1ccc2c(c1)SCc1c-2[nH]c2ccccc12`, the growth inhibition is 92.8% (active).

Take `N#C/C(=C\c1cccc(Cl)c1)C(=O)c1ccccc1`: the growth inhibition was 33.2% (inactive).

`COC(=O)C1(Cc2ccc3c(c2)CCC3)Cc2ccccc2C1=O` (centres undefined): the growth inhibition is 8.8% (inactive).

With `CC(C)C(=O)CC1(O)C(=O)Nc2ccc([N+](=O)[O-])cc21` (centres undefined), the growth inhibition was 2.5% (inactive).

Regarding `CC(=O)OC1/C=C(/C)CCC2OC2(C)CC2OC(=O)C3(CC3)C12` (centres undefined), the growth inhibition is -7.2% (inactive).

On to `CCCCCCCCCCCC(=O)Nc1ccc(N(C)C(C)=O)cc1`, for which the growth inhibition is -10.1% (inactive).

As to `CN(Cc1ccc(Cl)cc1)C(=O)Nc1ccccc1Cl`, the growth inhibition was 9.95% (inactive).

`CCOc1cc(C)c2cccc(C)c2n1`: the growth inhibition is 13.8% (inactive).

With `Cc1nc2ccccc2n1CCC(N)=O`, the growth inhibition is -2.35% (inactive).

In the case of `ClCC1=NC2C(Cl)C(Cl)C(Cl)C(Cl)C2N1` (centres undefined), the growth inhibition is 94% (active).

In the case of `CC(C)CC(NS(=O)(=O)Cc1ccccc1)C(=O)NN` (centres undefined), the growth inhibition was -22.1% (inactive).
